# Test results reported in publication PMC11062922 (Nature Chemical Biology, 2023).
# Where two headings read alike, the source gives them in different places.
# Columns and labels:
# Design in all cases: species or system human, MV4-11 + K-562 + COLO205 + SK-N-BE2 + OVCAR-8
# [1] = system: FN3K; conditions: read-out: apparent Kd; compound concentrations: 100 nM and 1000 nM (sheet 'Samples'), CATDS: 0.30544658046652101; n = 1
# [2] = system: ROCK1; conditions: read-out: apparent Kd; compound concentrations: 100 nM and 1000 nM (sheet 'Samples'), CATDS: 0.35168740775253199; n = 1
# [3] = system: ROCK2; conditions: read-out: apparent Kd; compound concentrations: 100 nM and 1000 nM (sheet 'Samples'), CATDS: 0.34690050634706199; n = 1
# [4] = system: FLT4; conditions: read-out: apparent Kd; compound concentrations: 100 nM and 1000 nM (sheet 'Samples'), CATDS: 1; n = 1
# [5] = system: GSK3A; conditions: read-out: apparent Kd, n = 1
# [6] = system: GSK3B; conditions: read-out: apparent Kd, n = 1
# [7] = system: ICK; conditions: read-out: apparent Kd; compound concentrations: 100 nM and 1000 nM (sheet 'Samples'), CATDS: 0.23938622627213799; n = 1
# [8] = system: STRADA; conditions: read-out: apparent Kd; compound concentrations: 100 nM and 1000 nM (sheet 'Samples'), CATDS: 0.19302175262426299; n = 1
# [9] = system: JAK2; conditions: read-out: apparent Kd; compound concentrations:100 nM and 1000 nM (sheet 'Samples'); n = 1
# [10] = system: PRKCA; conditions: read-out: apparent Kd, n = 1
# [11] = system: PRKCB; conditions: read-out: apparent Kd, compound concentrations: 100 nM and 1000 nM (sheet 'Samples'), n = 1
# [12] = system: PRKCD; conditions: read-out: apparent Kd, n = 1
# [13] = system: PRKCI; conditions: read-out: apparent Kd; compound concentrations: 100 nM and 1000 nM (sheet 'Samples'), CATDS: 6.3639374568516094E-2; n = 1
# [14] = system: PRKCQ; conditions: read-out: apparent Kd; compound concentrations: 100 nM and 1000 nM (sheet 'Samples'), CATDS: 0.13479681678754199; n = 1
# [15] = system: RPS6KA6; conditions: read-out: apparent Kd, n = 1
# [16] = system: RPS6KB1; conditions: read-out: apparent Kd, n = 1
# [17] = system: HSP90B1; conditions: read-out: apparent Kd; compound concentrations: 100 nM and 1000 nM (sheet 'Samples'), CATDS: 1; n = 1
# [18] = system: SLK; conditions: read-out: apparent Kd; compound concentrations:100 nM and 1000 nM (sheet 'Samples'); n = 1
# [19] = compound concentrations:100 nM and 1000 nM (sheet 'Samples')
structure (smiles),measurement,setting,value
NS(=O)(=O)c1cccc(N/C=C2\C(=O)Nc3ccc(S(=O)(=O)Cc4c(Cl)cccc4Cl)cc32)c1 [GSK398099A],potency estimated from few doses,[1],2240 nM
same,potency estimated from few doses,[2],1680 nM
same,potency estimated from few doses,[3],1720 nM
COc1ccc(-c2nn3ncccc3c2-c2ccnc(Nc3ccc(Cl)c(C(F)(F)F)c3)n2)cc1 [GW829115X],potency estimated from few doses,[4],635 nM
Cn1cc(C2=C(c3cccc(OCC(O)CO)c3)C(=O)NC2=O)c2ccccc21 (stereo not shown) [RO5198354-000],potency estimated from few doses,"[5]; compound concentrations: 100 nM and 1000 nM (sheet 'Samples'), CATDS: 0.57799072500507098",370 nM
same,potency estimated from few doses,"[6]; compound concentrations: 100 nM and 1000 nM (sheet 'Samples'), CATDS: 0.44055416886874998",644 nM
CCCn1cc(C2=C(c3cn(C)c4ccccc34)C(=O)NC2=O)c2ccccc21 [RO0318549-000],potency estimated from few doses,"[5]; compound concentrations: 100 nM and 1000 nM (sheet 'Samples'), CATDS: 0.30461249661504503",823 nM
same,potency estimated from few doses,"[6]; compound concentrations: 100 nM and 1000 nM (sheet 'Samples'), CATDS: 0.29770520720673899",857 nM
same,potency estimated from few doses,[7],1320 nM
same,potency estimated from few doses,[8],2260 nM
Cn1cc(C2=C(c3cccc(OC[C@H](O)CO)c3)C(=O)NC2=O)c2ccccc21 [RO3206173-000],potency estimated from few doses,"[5]; compound concentrations: 100 nM and 1000 nM (sheet 'Samples'), CATDS: 0.54568324377959498",6.06 nM
same,potency estimated from few doses,"[6]; compound concentrations: 100 nM and 1000 nM (sheet 'Samples'), CATDS: 0.46137484559858299",8.49 nM
O=C(Nc1cccnc1)c1cc(-c2ccnc(F)c2)ccc1OCc1ccccc1 [GSK2578215],potency estimated from few doses,[9],322 nM
Cl.Cn1cc(C2=C(c3c4n(c5ccccc35)CCC(CN)C4)C(=O)NC2=O)c2ccccc21 (stereo not shown) [RO0318425-001],potency estimated from few doses,"[5]; compound concentrations: 100 nM and 1000 nM (sheet 'Samples'), CATDS: 7.9505519232768704E-2",383 nM
same,potency estimated from few doses,"[6]; compound concentrations: 100 nM and 1000 nM (sheet 'Samples'), CATDS: 0.10826194795631",122 nM
same,potency estimated from few doses,"[10]; compound concentrations: 100 nM and 1000 nM (sheet 'Samples'), CATDS: 0.4123063070702",8.81 nM
same,potency estimated from few doses,[11]; CATDS: 0.195628585726322,30 nM
same,potency estimated from few doses,"[12]; compound concentrations: 100 nM and 1000 nM (sheet 'Samples'), CATDS: 0.18341156503501599",34.1 nM
same,potency estimated from few doses,[13],1630 nM
same,potency estimated from few doses,[14],67.5 nM
same,potency estimated from few doses,"[15]; compound concentrations: 100 nM and 1000 nM (sheet 'Samples'), CATDS: 9.8162959720225998E-2",167 nM
same,potency estimated from few doses,"[16]; compound concentrations: 100 nM and 1000 nM (sheet 'Samples'), CATDS: 7.7658945876463797E-2",429 nM
O=C(Nc1ccccc1F)NC1CCN(c2ccnc(Nc3ccc(F)cc3)n2)C1 (stereo not shown) [GSK1379722A],potency estimated from few doses,[17],875 nM
Cn1cc(C2=C(c3c4n(c5ccccc35)CCC(CN)CC4)C(=O)NC2=O)c2ccccc21 (stereo not shown) [RO0319371-000],potency estimated from few doses,[5]; [19],608 nM
same,potency estimated from few doses,[6]; [19],504 nM
same,potency estimated from few doses,[10]; [19],22.2 nM
same,potency estimated from few doses,[11]; CATDS: 0.217434450418582,52.3 nM
same,potency estimated from few doses,[12]; [19],31.6 nM
same,potency estimated from few doses,[15]; [19],342 nM
same,potency estimated from few doses,[16]; [19],306 nM
same,potency estimated from few doses,[18],2120 nM
